Measurements as given in PubChem BioAssay (NCI).
The panel holds about 79,000 compounds, 15% with a hit somewhere; the sample as a whole holds those more often. Cut-off read from the data, not from the text of the source: active = growth inhibition above about 70%; inactive = the rest.

Assays:
[1] = NCI Yeast Anticancer Drug Screen. Data for the rad50 strain (AID 155);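 note: 0% = growth of vehicle-only cultures of the same strain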; settings: S. cerevisiae rad50 strain growth inhibition; at 50.0 µM; active compounds read high
Outline: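 Vehicle-treated cultures provide the reference for the growth inhibition reported for compound-exposed, repair-deficient yeast.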

[2] = NCI Yeast Anticancer Drug Screen. Data for the mec2-1 strain (AID 157); settings: S. cerevisiae mec2-1 strain, at 50.0 µM, active compounds read high
Outline: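 Readout is yeast growth inhibition, normalised to vehicle-treated controls, in the mec2-1 strain exposed to compound.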

[3] = NCI Yeast Anticancer Drug Screen. Data for the sgs1 mgt1 strain (AID 161);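 note: 0% = growth of cultures given vehicle only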; settings: S. cerevisiae sgs1 mgt1 strain, at 50.0 µM, active compounds read high
Outline: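 Percent growth inhibition was derived by comparing compound-exposed mutant yeast with vehicle-exposed cultures. The strain carries alterations in DNA damage repair.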

[4] = NCI Yeast Anticancer Drug Screen. Data for the cln2 rad14 strain (AID 165);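 note: 0% = growth equal to vehicle treated cultures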; settings: S. cerevisiae cln2 rad14 strain, at 50.0 µM, active compounds read high
Outline: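 Relative to vehicle controls, growth inhibition of compound-treated cln2 rad14 yeast was recorded.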

[5] = NCI Yeast Anticancer Drug Screen. Data for the bub3 strain (AID 167); settings: S. cerevisiae bub3 mutant strain, at 50.0 µM, active compounds read high
Outline: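 Mutant yeast screening strain plus compound; vehicle-treated cultures serve as the 0% inhibition reference.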

[6] = NCI Yeast Anticancer Drug Screen. Data for the mlh1 rad18 strain (AID 175); settings: S. cerevisiae mlh1 rad18 strain growth inhibition; at 50.0 µM; active compounds read high
Outline: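 Test agents were incubated with a yeast strain of defined genotype (DNA damage repair defect). Inhibition of growth was derived by comparison with vehicle-exposed cultures.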

Measured: growth inhibition

CC(C)=CCCC(C)(OC1OC(COC2OCC(O)C(O)C2O)C(O)C(O)C1O)C1CCC2(C)C1C(O)CC1C3(C)CCC(OC4OC(CO)C(O)C(O)C4OC4OC(CO)C(O)C(O)C4O)C(C)(C)C3CCC12C (centres undefined)
inactive: [1] -15.8% | [2] -26.1% | [3] -6.05% | [4] 6.6% | [5] 4.55% | [6] 18.4%

CCCCCCCCSC#N
inactive: [1] 7.95% | [2] -11% | [3] -3.6% | [4] 23.9% | [5] 2% | [6] -1.4%

CCCCCC(/C=C/c1ncccc1OCCCCCC(=O)O)=N\NC1=NCCN1
inactive: [1] 16.8% | [2] -17.6% | [3] -13.6% | [4] -25.4% | [5] -44.6% | [6] 11.7%

COC(=O)C1(CC(=O)Cc2ccccc2)NC(=S)NC(=O)C1C#N (centres undefined)
inactive: [1] 8.45% | [2] -7.7% | [3] -12.2% | [4] -12.1% | [5] -29.1% | [6] 4.8%

COc1ccc(C(C)(O)c2cc3ccccc3n2S(=O)(=O)c2ccccc2)cc1 (centres undefined)
inactive: [1] -8.95% | [2] -12.3% | [3] -0.9% | [4] -14.3% | [5] 0.75% | [6] 18.4%

O=C(Oc1ccccc1[N+](=O)[O-])Oc1ccccc1[N+](=O)[O-]
inactive: [1] -3.45% | [2] 16.3% | [3] 19.5% | [4] -29.4% | [5] 16.2% | [6] -2.7%

COc1ccc(OC)c(-c2nc3ccccc3c(=O)[nH]2)c1
inactive: [1] 9.1% | [2] 10.8% | [3] 3.35% | [4] 14.2% | [5] 22.8% | [6] 0%

O=C(CN1C(=O)c2ccccc2C1=O)NCC(=O)N(C(=O)NC1CCCCC1)C1CCCCC1
inactive: [1] 23.1% | [2] 2.3% | [3] 27.9% | [4] 11.8% | [5] -3.35% | [6] 5%

COc1ccccc1C(=O)c1ccccc1
inactive: [1] -27.4% | [2] -7.3% | [3] -3.4% | [4] -14.9% | [5] -20.1% | [6] -11.2%

COc1c2c(c(OC)c(C(C)=O)c1OC(=O)c1ccccc1)CCO2
inactive: [1] 1% | [2] -14.4% | [3] 11.4% | [4] 11.8% | [5] 0.05% | [6] 15.6%

CN(C)CCNC(=O)c1cnn(C)c1[N+](=O)[O-]
inactive: [1] 26.4% | [2] 8.75% | [3] 17.3% | [4] 13.2% | [5] 0% | [6] -59.1%

COC(=O)CC(c1ccc2c(c1)OCO2)N1CCCCC1 (centres undefined)
inactive: [1] 7.35% | [2] -12.9% | [3] -11.7% | [4] -22.9% | [5] -1% | [6] 11.2%

O=C(O)C(NCCCNC(C(=O)O)c1ccccc1)c1ccccc1 (centres undefined)
inactive: [1] 22.4% | [2] 14.2% | [3] 22.6% | [4] 37.6% | [5] 21.7% | [6] 19.1%

CCCCCCCCN1N=C(C)CCC1=O
inactive: [1] -7.55% | [2] -9.2% | [3] -0.45% | [4] -23.7% | [5] -25.7% | [6] -8.55%

CN(C)Cc1ccccc1COC(=O)c1ccccc1
inactive: [1] 19.1% | [2] 20.1% | [3] 26.1% | [4] 11.4% | [5] 17.4% | [6] 17.5%

NC(=O)NOCC(N)C(=O)O (centres undefined)
inactive: [1] -7.2% | [2] 1.8% | [3] 1.15% | [4] -41.3% | [5] 5.35% | [6] -2.9%

C/C(CCC1CCCCC1)=N/Nc1ccc([N+](=O)[O-])cc1[N+](=O)[O-]
inactive: [1] 24% | [2] 8.9% | [3] 22.8% | [4] 16.5% | [5] 6.95% | [6] 5.55%

C=CC1(C)CCC2C(=CCC3C2(C)CC(O)C(O)C3(C)COC2OC(C(=O)O)C(O)C(O)C2O)C1 (centres undefined) (tested in a mixture with another compound)
inactive: [1] 16.1% | [2] -3.55% | [3] -6.9% | [4] 18.3% | [5] 4.95% | [6] -67.3%

CCCCCCCCCCCCCCCC(=O)OCC1OC(OC(=O)CCCCCCCCCCCCCCC)C(OC(=O)CCCCCCCCCCCCCCC)C(OC(=O)CCCCCCCCCCCCCCC)C1OC(=O)CCCCCCCCCCCCCCC (centres undefined)
inactive: [1] -19.8% | [2] -25.8% | [3] -19.9% | [4] -7.05% | [5] -24.7% | [6] -14.8%
